According to PubChem BioAssay (NCATS):
Inconclusive results are not listed. Activity calls are given as the source filed them. The call rests on the fitted dose curve; in most records, active means well fitted cell-killing curve with a large enough effect; inconclusive means small, poorly fitted or top-dose-only effect, or effect the other way; inactive means no such curve, though single readings can be large or run the other way.
Potency means the concentration at half of the fitted maximal effect.

Test: Quantitative High-Throughput drug screen in 47 multiple myeloma cell lines against the NCATS MIPE library collection: VP6_DJ cell viability assay (AID 1919867); further: nearly all actives have a fitted effect of over 40% in size
Details: ATP luminescence, 48 h; series mostly up to 45.8 µM
From the text: PI: Beverly A. Mock Ph.D.
Laboratory of Cancer Biology and Genetics,
Center for Cancer Research, National Cancer Institute,
National Institute of Health, Bethesda, Maryland
Drug resistance and disease progression are common in multiple myeloma (MM) patients, underscoring the need for new therapeutic combinations. […] We hypothesized that effective combinations would reduce MYC expression and enhance p16 activity. […] These preclinical data identify potentially useful drug combinations for evaluation in drug-resistant MM and reveal potential mechanisms of combined drug sensitivity.
Described herein is the primary MIPE qHTS used to cherrypick compounds. Validated compounds were then further tested for potential synergistic activiy.
[1] Peat TJ, Gaikwad SM, Dubois W, Gyabaah-Kessie N, Zhang S, Gorjifard S, Phyo Z, Andres M, Hughitt VK, Simpson RM, Miller MA, Girvin AT, Taylor A, Williams D, D'Antonio N, Zhang Y, Rajagopalan A, Flietner E, Wilson K, Zhang X, Shinn P, Klumpp-Thomas C, McKnight C, Itkin Z, Chen L, Kazandijian D, Zhang J, Michalowski AM, Simmons JK, Keats J, Thomas CJ, Mock BA. Drug combinations identified by high-throughput screening promote cell cycle transition and upregulate Smad pathways in myeloma. Cancer Lett. 2023 Aug 1;568:216284. doi: 10.1016/j.canlet.2023.216284. Epub 2023 Jun 24. PMID: 37356470; PMCID: PMC10408729.
SEQUENCE No. (e.g., 1, 2, 3, etc.); […] (e.g., Cells, Incubation, Reagent, etc.); VALUE and DESCRIPTION.
1; Cells; 5 uL; white, solid bottom 1536-well Greiner assay plate.
2; Compounds; 23 nL; Kalypsis pin tool (Wako USA) equipped with a 1536-well pin head to transfer to the assay plates.
3; Incubation; 48 hours; 37C incubation.
4; Reagent;5uL; CellTiter Glo (Promega).
5; Detector; 425V; Luminescence; Viewlux PerkinElmer.
NOTES (numbers refer to Sequence numbers above)
1. The cell-based screening methods employed in this study were like those previously published. Briefly, the corresponding myeloma cell lines were screened in 1,536-well plates with 500 cells, 5-uL per well for inhibition of cell viability (assessed by measuring ATP levels with CellTiterGlo).
2. NCATS MIPE 4.0 library of approved and investigational drugs were added using the Kalypsis pin tool. Wells treated with DMSO only for 100% viability and media only for 0% viability were used as controls.
3. The assay plates were covered and incubated for 48 hours in a 37C, 5% CO2 incubator with controlled humidity.
4. After 48 hours, CellTilter-GloTM luminescent substrate mix (Promega) reagent was added to the assay plate and plates we incubated for 5 min at room temperature.
5. Signal was measured as median relative luminescence units on a ViewLux (PerkinElmer) multiplate reader.
[1] Heske CM, Davis MI, Baumgart JT, Wilson K, Gormally MV, Chen L, Zhang X, Ceribelli M, Duveau DY, Guha R, Ferrer M, Arnaldez FI, Ji J, Tran HL, Zhang Y, Mendoza A, Helman LJ, Thomas CJ. Matrix Screen Identifies Synergistic Combination of PARP Inhibitors and Nicotinamide Phosphoribosyltransferase (NAMPT) Inhibitors in Ewing Sarcoma. Clin Cancer Res. 2017 Dec 1;23(23):7301-7311. doi: 10.1158/1078-0432.CCR-17-1121. Epub 2017 Sep 12. PMID: 28899971; PMCID: PMC6636827.
With Nc1cccc(S(=O)(=O)N2CCCN(S(=O)(=O)c3ccc4c(c3)OCCO4)CC2)c1 the Potency was 8.33 µM (active).
With O=c1ncn2nc(Sc3ccc(F)cc3F)ccc2c1-c1c(Cl)cccc1Cl the Potency was 9.35 µM (active).
For Cc1ccc(-n2nc(C(C)(C)C)cc2NC(=O)Nc2ccc(OCCN3CCOCC3)c3ccccc23)cc1, the Potency was 10.5 µM (active).
For Cc1ccccc1C(C(=O)NC1CCCC1)N(C(=O)Cn1cnc2ccccc21)c1cccc(F)c1 (stereo not given), the Potency was 2.35 µM (active).
In the case of c1ccc(-c2nn3c(c2-c2ccnc4cc(OCCN5CCOCC5)ccc24)CCC3)nc1, the Potency is reported as 1.87 µM (active).
In the case of CCCS(=O)(=O)Nc1ccc(F)c(C(=O)c2c[nH]c3ncc(-c4ccc(Cl)cc4)cc23)c1F, the Potency is reported as 18.7 µM (active).
For CCOC(=O)C1=C[C@]2(CC)CCCN3CCc4c(n1c1ccccc41)[C@@H]32, the Potency was 9.35 µM (active).
With O=C(O)CCc1ccc(NCc2cccc(Oc3ccccc3)c2)cc1 the Potency was “inactive”.
In the case of CNC[C@H](O)c1cccc(O)c1, the Potency is reported as 1.32 µM (active).
In the case of Cc1cccc(-c2nn(C(=S)Nc3ccccc3)cc2-c2ccnc3ccccc23)n1, the Potency is reported as 9.35 µM (active).
For COc1ccc(-c2ccc3c(N4CCOC[C@H]4C)nc(N4CCOC[C@H]4C)nc3n2)cc1CO, the Potency was 0.0066 µM (active).
In the case of CCN(CC)CCCC(C)Nc1ccnc2cc(Cl)ccc12 (stereo not given), the Potency is reported as 11.8 µM (active).
In the case of Cc1ccnc(NS(=O)(=O)c2ccc(NC(=O)Nc3ccc(S(=O)(=O)Nc4nccc(C)n4)cc3)cc2)n1, the Potency is reported as 2.64 µM (active).
In the case of Cn1cnc([N+](=O)[O-])c1Sc1ncnc2nc[nH]c12, the Potency is reported as 16.6 µM (active).
For OC[C@H](Cc1ccccc1)Nc1nc(Oc2ccc3c(c2)CCC3)nc2c1ncn2Cc1ccc(-c2ccccc2)cc1, the Potency was “inactive”.
In the case of CC(c1cc2ccccc2s1)N(O)C(N)=O (stereo not given), the Potency is reported as 3.32 µM (active).
For O=C1CCc2cc(OCCCCc3nnnn3C3CCCCC3)ccc2N1, the Potency was “inactive”.
For CC1(C)Cc2c(-c3ccccc3)c(-c3ccc(Cl)cc3)c(CC(=O)O)n2C1, the Potency was 14.8 µM (active).
With COc1ccc2c3n(c(=NC(=O)c4cccnc4)nc2c1OC)CCN3 the Potency was 1.48 µM (active).
For CCC(=O)N[C@H]1CC[C@H](C(=O)N(C)c2ccc(-c3nc4ccccc4o3)cc2)C1, the Potency was 14.8 µM (active).
In the case of COc1ccccc1[C@H](c1cccc2ccccc12)[C@@](C)(C#N)C(=O)N1CCC(c2cccc(C(F)(F)F)c2)CC1, the Potency is reported as 5.26 µM (active).
For COc1cccc2cc(-c3nc(C4CCC(C(=O)O)CC4)n4ncnc(N)c34)[nH]c12 (stereo not given), the Potency was 0.833 µM (active).
In the case of O=NN(CCCl)C(=O)NCCCl, the Potency is reported as “inactive”.
With Cc1ccccc1C(OCCN(C)C)c1ccccc1 (stereo not given) the Potency was “inactive”.
For Cc1cccc(-c2[nH]c(C(C)(C)C)nc2-c2ccc3nccnc3c2)n1, the Potency was 2.96 µM (active).
For Cc1cc2c(C(C)C)c(O)c(O)c(C=O)c2c(O)c1-c1c(C)cc2c(C(C)C)c(O)c(O)c(C=O)c2c1O, the Potency was 5.9 µM (active).
In the case of CCN(c1ccccc1)c1cc(NC)[n+](C)c(C)n1, the Potency is reported as “inactive”.
In the case of CCCCNc1cc(C(=O)O)cc(S(N)(=O)=O)c1Oc1ccccc1, the Potency is reported as “inactive”.
For NC[C@H](O)c1ccc(O)c(O)c1, the Potency was 2.96 µM (active).
With Cc1n[nH]c(C)c1Cc1sc2c(c1C(=O)N1C[C@H](O)CO1)c(=O)n(C)c(=O)n2CC(C)C the Potency was “inactive”.
With Cc1c(CN2CCN(C(=O)C(C)C)CC2)sc2c(N3CCOCC3)nc(-c3cnc(N)nc3)nc12 the Potency was 0.105 µM (active).
With Cn1cnc2c(F)c(Nc3ccc(Br)cc3Cl)c(C(=O)NOCCO)cc21 the Potency was 0.296 µM (active).
With CN(C)c1ccc(Nc2nc(N)n(C(=O)c3c(F)cccc3F)n2)cc1 the Potency was 16.6 µM (active).
For CN(C(=O)c1ccc(F)cc1C(F)(F)F)C1CCN(c2nnc(-c3ccnn3C)c3ccccc23)CC1, the Potency was 16.6 µM (active).
With COc1ccc(COc2cc3oc(=O)c4cc(C(C)O)ccc4c3cc2OC)cc1 (stereo not given) the Potency was 14.8 µM (active).
With CS(=O)(=O)c1cccc(CNc2nc(Nc3ccc4c(c3)CCC(=O)N4)ncc2C(F)(F)F)c1 the Potency was 5.26 µM (active).
In the case of CCOc1cc(N2CCC(O)CC2)ccc1Nc1ncc2c(n1)N(C)c1ccccc1C(=O)N2C, the Potency is reported as 2.09 µM (active).
With Cc1cnc(Nc2ccc(OCCN3CCCC3)cc2)nc1Nc1cccc(S(=O)(=O)NC(C)(C)C)c1 the Potency was 0.332 µM (active).
For Cc1ccc(N(CC2=NCCN2)c2cccc(O)c2)cc1, the Potency was “inactive”.
In the case of O=C(O)[C@@H](c1ccc(OCc2ccc3ccccc3n2)cc1)C1CCCC1, the Potency is reported as 5.9 µM (active).
